The results in this text go back to PubChem BioAssay (Tox21).

Structures are written as SMILES. Inconclusive results are not listed. Unmarked numbers belong to inactive results. Calls come from the whole dose curve; as a rule, active = well fitted curve in the direction sought with a large enough effect in the repeat runs; inconclusive = weak or mixed curves; inactive = no such curve, though single readings can be large; an effect the other way counts as inactive or inconclusive.
% is set by controls: 0 for no effect and ±100 for the full control effect.

A short description of one assay: qHTS RealTime-Glo MT Cell Viability Assay in HepG2 cells - 8 hour (AID 1224873). Note: nearly all actives have a fitted effect of over 55% in size. Conditions: RealTime-Glo luminescence; series mostly up to 76.8 µM; viability change, negative = cytotoxic: at the top concentration. In outline:
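Real-time viability: cells seeded at 600 per well together with NanoLuc and cell-permeant prosubstrate, compounds added after 5 h incubation. Luminescence tracked at 0, 8, 16, 24, 32 and 40 h of exposure.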
A general note: In qHTS, concentration-response curves come from the screen itself.
Consider `COc1cccc2c1cc([N+](=O)[O-])c1c(C(=O)O)cc3c(c12)OCO3`, for which the “viability change, negative = cytotoxic” value was -16.1%.
On to `C1CCC(C2CCCCC2)CC1`, for which the “viability change, negative = cytotoxic” value is 0.134%.
Take `Cc1coc2c1CCC(C)C2` (stereo unspecified): the “viability change, negative = cytotoxic” value was -0.178%.
On the same count and under the same terms, under `COc1cc(OC)nc(NC(=O)NS(=O)(=O)c2ncccc2C(=O)N(C)C)n1` stands 0.478%.
Consider `CCOC(=O)NC(=S)Nc1ccccc1NC(=S)NC(=O)OCC`, for which the “viability change, negative = cytotoxic” value was -1.89%.
Same read-out and setting: as for `CCOP(=S)(OCC)SCSc1ccc(Cl)cc1`, the figure is -10.4%; as for `C[C@@H]1CN(C2CCC(C#N)(c3ccc(F)cc3)CC2)CC[C@]1(C(=O)O)c1ccccc1` (stereo partly specified), 2.43% [at 35.3 µM].
The same measure, in the same setting: as for `CCOP(=S)(OCC)SCSP(=S)(OCC)OCC`, the figure is -10.9%.
The same measure, in the same setting: as for `O=C(O)c1ccc2[nH]cc(CCCCN3CC=C(c4ccccc4)CC3)c2c1`, the figure is -9.21% [at 35.3 µM]; as for `N#CCCC#N`, -3.69%; as for `O=C1OC(CCN2CCCCC2)OC1(c1ccccc1)c1ccccc1` (stereo unspecified), -14.1% [at 35.3 µM].
For `Nc1n[nH]c(N)n1`, the “viability change, negative = cytotoxic” value is -0.23%.
On the same count and under the same terms, under `CCNc1nc(NC(C)C)nc(OC)n1` stands 4.13%; under `CCCCC(=O)Cl`, 0.794%.
Consider `CCN(CC)CCOC(=O)C(C)(c1ccccc1)c1ccccc1`, for which the “viability change, negative = cytotoxic” value was 0.712% [at 35.3 µM].
Same read-out and setting: as for `CCC(=O)c1ccccc1`, the figure is 4.1%; as for `N#CC(O)c1ccccc1` (stereo unspecified), 1.48%.
Still for that read-out and setting: under `O=C1OC(=O)C2C1C1(Cl)C(Cl)=C(Cl)C2(Cl)C1(Cl)Cl` (stereo unspecified) stands -0.841%; under `CC(C)NCC(O)c1ccc(N)c(C#N)c1` (stereo unspecified), 2.07% [at 35.3 µM].
Same read-out and setting: as for `CN(N=O)C(N)=O`, the figure is -0.2%.
In the case of `CS(=O)(=O)c1cc(C(F)(F)F)ccc1C(=O)c1cnoc1C1CC1`, the “viability change, negative = cytotoxic” value is -1.8%.
Same read-out and setting: as for `C[C@]1(O)CC[C@H]2[C@@H]3CCC4=CC(=O)CC[C@]4(C)[C@@]3(F)[C@@H](O)C[C@@]21C`, the figure is -16.2%; as for `O=S(=O)(O)C(F)(F)C(F)(F)C(F)(F)C(F)(F)C(F)(F)C(F)(F)F`, 6.9%.
The same measure, in the same setting: under `CN(C)CCc1ccc(O)cc1` stands 1.08% [at 35.3 µM]; under `CC(Oc1ccc(Oc2ncc(C(F)(F)F)cc2Cl)cc1)C(=O)O` (stereo unspecified), 2.39%; under `COc1cc2c(cc1OC)[C@@]13CCN4CC5=CCO[C@H]6CC(=O)N2[C@H]1[C@H]6[C@H]5C[C@H]43`, 1.55%.
Still for that read-out and setting: as for `CCC/C(=N\OCC)C1=C(O)CC(CC(C)SCC)CC1=O` (stereo unspecified), the figure is -0.174%; as for `CCOC(=O)/C=C(C)/C=C/C[C@@H](C)CCCC(C)C`, 3.39%.
For `COc1cccc(C(=O)NN(C(=O)c2cc(C)cc(C)c2)C(C)(C)C)c1C`, the “viability change, negative = cytotoxic” value was -19.6%.
As to `O=[N+]([O-])c1cccc(O)c1`, the “viability change, negative = cytotoxic” value was -0.644%.
The same measure, in the same setting: as for `COc1cc(C[C@@H](C)N)c(OC)cc1C`, the figure is -4.43%; as for `CC(C)(C)C(=O)C(Oc1ccc(Cl)cc1)n1cncn1` (stereo unspecified), -0.695%; as for `OC(Cn1cncn1)(c1ccc(F)cc1)c1ccccc1F` (stereo unspecified), -8.71%.
For `CC(C=O)Cc1ccc2c(c1)OCO2` (stereo unspecified), the “viability change, negative = cytotoxic” value was 3%.
For `COc1cc(OC)nc(Sc2cccc(Cl)c2C(=O)O)n1`, the “viability change, negative = cytotoxic” value is 0.745%.
With `CC(CC(C#N)(c1ccccc1)c1ccccc1)N(C)C` (stereo unspecified), the “viability change, negative = cytotoxic” value is -5.46%.
On to `CCOP(=S)(OCC)Oc1ncn(-c2ccccc2)n1`, for which the “viability change, negative = cytotoxic” value is -18.8%.

A further assay is described as follows: A CellTox Green Cytotoxicity Assay to monitor cytotoxicity in HEK293 cells - 24 hour (AID 1224875). Note: nearly all actives have a fitted effect of over 45% in size. Conditions: CellTox Green fluorescence; series mostly up to 76.8 µM; activity change: at the top concentration. In outline: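 Dead-cell fluorescence measured kinetically: asymmetric cyanine dye, HEK293, 600 cells/well, 5 h settle, 23 nL cpd/DMSO, 37 C, reads 0–40 h every 8 h.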
Consider `C1CCC(C2CCCCC2)CC1`, for which the “activity change” value was 13.5%.
Still for that read-out and setting: as for `Cc1coc2c1CCC(C)C2` (stereo unspecified), the figure is -0.512%.
The same measure, in the same setting: under `CCOC(=O)NC(=S)Nc1ccccc1NC(=S)NC(=O)OCC` stands 4.46%; under `CCOP(=S)(OCC)SCSc1ccc(Cl)cc1`, -0.0198%; under `C[C@@H]1CN(C2CCC(C#N)(c3ccc(F)cc3)CC2)CC[C@]1(C(=O)O)c1ccccc1` (stereo partly specified), 1.08% [at 35.3 µM, active compounds read high].
Same read-out and setting: as for `O=C(O)c1ccc2[nH]cc(CCCCN3CC=C(c4ccccc4)CC3)c2c1`, the figure is 0.825% [at 35.3 µM, active compounds read high]; as for `N#CCCC#N`, -1.83%; as for `Nc1n[nH]c(N)n1`, -8.87%.
Consider `CCNc1nc(NC(C)C)nc(OC)n1`, for which the “activity change” value was -18%.
On to `CCCCC(=O)Cl`, for which the “activity change” value was -0.113%.
`CCN(CC)CCOC(=O)C(C)(c1ccccc1)c1ccccc1`: the “activity change” value was 0.198% [at 35.3 µM, active compounds read high].
On to `CCC(=O)c1ccccc1`, for which the “activity change” value is 2.09%.
For the compound `N#CC(O)c1ccccc1` (stereo unspecified), the “activity change” value was 0.215%.
As for `O=C1OC(=O)C2C1C1(Cl)C(Cl)=C(Cl)C2(Cl)C1(Cl)Cl` (stereo unspecified), the “activity change” value is 1.91%.
Take `CC(C)NCC(O)c1ccc(N)c(C#N)c1` (stereo unspecified): the “activity change” value was -1.02% [at 35.3 µM, active compounds read high].
In the case of `O=S(=O)(O)C(F)(F)C(F)(F)C(F)(F)C(F)(F)C(F)(F)C(F)(F)F`, the “activity change” value was 1.56%.
Still for that read-out and setting: under `CN(C)CCc1ccc(O)cc1` stands -1.16% [at 35.3 µM, active compounds read high].
In the case of `CC(Oc1ccc(Oc2ncc(C(F)(F)F)cc2Cl)cc1)C(=O)O` (stereo unspecified), the “activity change” value is -2.03%.
With `COc1cc2c(cc1OC)[C@@]13CCN4CC5=CCO[C@H]6CC(=O)N2[C@H]1[C@H]6[C@H]5C[C@H]43`, the “activity change” value was -0.107%.
In the case of `CCC/C(=N\OCC)C1=C(O)CC(CC(C)SCC)CC1=O` (stereo unspecified), the “activity change” value was -2.23%.
The same measure, in the same setting: as for `CCOC(=O)/C=C(C)/C=C/C[C@@H](C)CCCC(C)C`, the figure is 4.86%; as for `O=[N+]([O-])c1cccc(O)c1`, -6.56%.
As for `COc1cc(C[C@@H](C)N)c(OC)cc1C`, the “activity change” value is 16.9%.
For `CC(C)(C)C(=O)C(Oc1ccc(Cl)cc1)n1cncn1` (stereo unspecified), the “activity change” value is 0.0221%.
The same measure, in the same setting: as for `OC(Cn1cncn1)(c1ccc(F)cc1)c1ccccc1F` (stereo unspecified), the figure is -0.601%; as for `CC(C=O)Cc1ccc2c(c1)OCO2` (stereo unspecified), -3.38%; as for `CCOP(=S)(OCC)Oc1ncn(-c2ccccc2)n1`, -3.91%.

The nature of another assay: A CellTox Green Cytotoxicity Assay to monitor cytotoxicity in HepG2 cells - 16 hour (AID 1224876). Note: nearly all actives have a fitted effect of over 45% in size. Conditions: CellTox Green fluorescence; series mostly up to 76.8 µM; cytotoxicity increase: at the top concentration. In outline:
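First, HepG2 cells (600/well) mixed with reagent were plated; second, after 5 h at 37 C they received compounds via pintool; third, fluorescence was measured at 0 h through 40 h at 8 h intervals.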
`COc1cccc2c1cc([N+](=O)[O-])c1c(C(=O)O)cc3c(c12)OCO3`: the “cytotoxicity increase” value was -0.101%.
Still for that read-out and setting: under `C1CCC(C2CCCCC2)CC1` stands -9.84%.
Consider `Cc1coc2c1CCC(C)C2` (stereo unspecified), for which the “cytotoxicity increase” value is 16.5%.
Still for that read-out and setting: under `COc1cc(OC)nc(NC(=O)NS(=O)(=O)c2ncccc2C(=O)N(C)C)n1` stands 0.963%.
Still for that read-out and setting: as for `CCOC(=O)NC(=S)Nc1ccccc1NC(=S)NC(=O)OCC`, the figure is -1.06%; as for `CCOP(=S)(OCC)SCSc1ccc(Cl)cc1`, -0.997%; as for `C[C@@H]1CN(C2CCC(C#N)(c3ccc(F)cc3)CC2)CC[C@]1(C(=O)O)c1ccccc1` (stereo partly specified), 1.18% [at 35.3 µM].
As for `CCOP(=S)(OCC)SCSP(=S)(OCC)OCC`, the “cytotoxicity increase” value was 0.876%.
Same read-out and setting: as for `O=C(O)c1ccc2[nH]cc(CCCCN3CC=C(c4ccccc4)CC3)c2c1`, the figure is -24.1% [at 35.3 µM].
As for `N#CCCC#N`, the “cytotoxicity increase” value was -0.564%.
For the compound `O=C1OC(CCN2CCCCC2)OC1(c1ccccc1)c1ccccc1` (stereo unspecified), the “cytotoxicity increase” value is -9.95% [at 35.3 µM].
On the same count and under the same terms, under `Nc1n[nH]c(N)n1` stands 0.804%; under `CCNc1nc(NC(C)C)nc(OC)n1`, -1.87%.
`CCCCC(=O)Cl`: the “cytotoxicity increase” value is -5.53%.
On to `CCN(CC)CCOC(=O)C(C)(c1ccccc1)c1ccccc1`, for which the “cytotoxicity increase” value is 25.4% [at 35.3 µM].
Take `CCC(=O)c1ccccc1`: the “cytotoxicity increase” value is 2.35%.
In the case of `N#CC(O)c1ccccc1` (stereo unspecified), the “cytotoxicity increase” value was -0.649%.
The same measure, in the same setting: as for `O=C1OC(=O)C2C1C1(Cl)C(Cl)=C(Cl)C2(Cl)C1(Cl)Cl` (stereo unspecified), the figure is -13.1%; as for `CC(C)NCC(O)c1ccc(N)c(C#N)c1` (stereo unspecified), 0.376% [at 35.3 µM].
Still for that read-out and setting: under `CN(N=O)C(N)=O` stands -6.53%.
Regarding `CS(=O)(=O)c1cc(C(F)(F)F)ccc1C(=O)c1cnoc1C1CC1`, the “cytotoxicity increase” value is -11.3%.
Still for that read-out and setting: as for `C[C@]1(O)CC[C@H]2[C@@H]3CCC4=CC(=O)CC[C@]4(C)[C@@]3(F)[C@@H](O)C[C@@]21C`, the figure is 2.37%.
On the same count and under the same terms, under `O=S(=O)(O)C(F)(F)C(F)(F)C(F)(F)C(F)(F)C(F)(F)C(F)(F)F` stands 2.47%.
Same read-out and setting: as for `CN(C)CCc1ccc(O)cc1`, the figure is -10.3% [at 35.3 µM]; as for `CC(Oc1ccc(Oc2ncc(C(F)(F)F)cc2Cl)cc1)C(=O)O` (stereo unspecified), 1.81%.
On to `COc1cc2c(cc1OC)[C@@]13CCN4CC5=CCO[C@H]6CC(=O)N2[C@H]1[C@H]6[C@H]5C[C@H]43`, for which the “cytotoxicity increase” value is -6.95%.
As for `CCC/C(=N\OCC)C1=C(O)CC(CC(C)SCC)CC1=O` (stereo unspecified), the “cytotoxicity increase” value is -9.28%.
Consider `CCOC(=O)/C=C(C)/C=C/C[C@@H](C)CCCC(C)C`, for which the “cytotoxicity increase” value was -9.13%.
For `COc1cccc(C(=O)NN(C(=O)c2cc(C)cc(C)c2)C(C)(C)C)c1C`, the “cytotoxicity increase” value is -2.94%.
For the compound `O=[N+]([O-])c1cccc(O)c1`, the “cytotoxicity increase” value was -10.9%.
On the same count and under the same terms, as for `COc1cc(C[C@@H](C)N)c(OC)cc1C`, the figure is -2.46%; as for `CC(C)(C)C(=O)C(Oc1ccc(Cl)cc1)n1cncn1` (stereo unspecified), 0.428%; as for `OC(Cn1cncn1)(c1ccc(F)cc1)c1ccccc1F` (stereo unspecified), -10.8%.
Still for that read-out and setting: under `CC(C=O)Cc1ccc2c(c1)OCO2` (stereo unspecified) stands 1.85%; under `COc1cc(OC)nc(Sc2cccc(Cl)c2C(=O)O)n1`, -13.2%.
For `CC(CC(C#N)(c1ccccc1)c1ccccc1)N(C)C` (stereo unspecified), the “cytotoxicity increase” value is 14%.
With `CCOP(=S)(OCC)Oc1ncn(-c2ccccc2)n1`, the “cytotoxicity increase” value was 6.4%.
